Inconclusive results are not listed. Calls of active or inactive are those of the source. How the source made its calls: active means hit-call score of the fitted dose curve at least 0.9, where 1 is the maximum; inconclusive means response in the unintended direction; inactive means score below 0.9.

Sequence of zebrafish Retinoid X Receptor beta (RXRb), rxrba (gene 30530) (Q7SYN5 whole entry, looked up): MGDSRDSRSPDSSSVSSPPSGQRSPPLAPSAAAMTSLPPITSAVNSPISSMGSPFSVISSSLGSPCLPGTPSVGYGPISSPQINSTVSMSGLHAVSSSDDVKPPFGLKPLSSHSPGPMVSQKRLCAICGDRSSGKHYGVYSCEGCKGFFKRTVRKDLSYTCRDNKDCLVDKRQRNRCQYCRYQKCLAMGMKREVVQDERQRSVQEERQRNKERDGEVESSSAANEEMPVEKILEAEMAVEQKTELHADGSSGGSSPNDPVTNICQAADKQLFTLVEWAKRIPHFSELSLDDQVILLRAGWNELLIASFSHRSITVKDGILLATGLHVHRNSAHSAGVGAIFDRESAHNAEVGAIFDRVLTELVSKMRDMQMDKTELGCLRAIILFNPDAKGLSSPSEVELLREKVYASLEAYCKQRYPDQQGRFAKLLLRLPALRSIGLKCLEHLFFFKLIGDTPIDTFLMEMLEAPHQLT

The assay has as its target zebrafish Retinoid X Receptor beta (RXRb), rxrba (gene 30530) (UniProt Q7SYN5). As to the kind of experiment: ATG_zfRXRb_EcoTox2: Attagene TRANS-FACTORIAL EcoTox-2 HepG2 Assay for zebrafish Retinoid X Receptor beta (RXRb). As for the experimental part:
ATG_EcoTox2 is a cell-based, multiplexed assay created by modifying the existing Attagene TRANS-FACTORIAL system to include a panel of nuclear receptors from some or all the following species: human (Homo sapiens), african clawed frog (Xenopus laevis), rainbow trout (Oncorhynchus mykiss), japanese medaka (Oryzias latipes), and zebrafish (Danio rerio). The ECOTOX2-FACTORIAL format uses HepG2, a human liver cell line, with measurements taken at 24 hours after chemical dosing in a 24-well plate. ATG_zfRXRb_EcoTox2 is one of 29 assay components calculated in the ATG_EcoTox2 assay. It is designed to make measurements of mRNA induction, a form of inducible reporter, as detected with fluorescence intensity signals by Reverse transcription polymerase chain reaction (RT-PCR) and Capillary electrophoresis technology.The assay endpoint ATG_zfRXRb_EcoTox2 was analyzed in the positive analysis fitting direction relative to DMSO as the negative control and baseline of activity. Using a type of inducible reporter, measures of mRNA for gain-of-signal activity can be used to understand the reporter gene at the transcription factor-level as they relate to the gene RXRb. Furthermore, this assay endpoint can be referred to as a primary readout, because this assay has produced multiple assay endpoints where this one serves a reporter gene function. […]
Human liver HepG2 cells are transiently transfected with multiple reporter transcription units (MRTUs) in 6-well plates using FuGene 6 reagent (Roche; 3 ml FuGene/1 mg DNA). […] A major difference between the CIS and TRANS system is that in CIS activities of endogenous TFs are measured, whereas the TRANS assay evaluates changes in activities of exogenous, chimeric NR-Gal4 proteins. […] The fragments were purified using Qiaquick PCR columns (Qiagen), analyzed on an ABI 3130xL genetic analyzer (Applied Biosystems) with peak positions identified by using a set of X-rhodamine (ROX)-labeled MapMarker1000 molecular weight standards (BioVentures). […]
With `O=P(Oc1ccccc1)(Oc1ccccc1)Oc1ccccc1`, the compound was classed as inactive.

For `[Cl][Sn]([c]1ccccc1)([c]1ccccc1)[c]1ccccc1`, the AC50 is 95.2 nM (active).

Turning to `O=S(=O)(O)C(F)(F)C(F)(F)C(F)(F)C(F)(F)C(F)(F)C(F)(F)F`, the call was inactive.

A word on the AC50: it is the concentration giving half of the maximal activity seen.

The record behind these values is PubChem BioAssay AID2284358 (EPA ToxCast).
